Screens as filed in PubChem BioAssay.
S-ASM inh = human S-ASM enzyme inhibition; placental ASM, HMU-PC fluorogenic substrate, 60 min; Potency, µM (titrated, usually from 57.5 µM), without a hit: at the highest dose activity change, negative = inhibition, actives largely listed as inhibitors; 0.006% of 340,000 active; note: potency is the fitted concentration of half-maximal effect
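Steps: dispense placental human ASM, pin compound, wait 10 min at room temperature, add HMU-PC0 substrate at 9 uM final, incubate 60 min at 37 °C, add stop solution raising pH to 10, read fluorescence.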
PTAP TSG101 blk = blocks PTAP/TSG101 interaction to inhibit HIV-1 budding; Q99816; Fluorescence polarization, FITC-PTAP peptide / Tsg101 binding; Potency, µM (titrated, usually from 115 µM), for the others: at the highest dose activity change, negative = inhibition, usual class: inhibitors; 340,000 tested, under 10 active; AID 493005; active = well fitted inhibition curve with a large enough effect in the main read-out, with a control signal flat, not every such curve was filed as active; inconclusive = small, poorly fitted or top-dose-only effect, or effect the other way, or a change in a side signal; inactive = no such curve, though single readings can be large or run the other way; note: potency is the fitted concentration of half-maximal effect; % of control where 0% means no effect
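Compounds were pin-transferred onto Tsg101 binding domain (10 uM final) in HEPES pH 7.5 buffer, then FITC-PTAP peptide was added at 50 nM final. After 20 min at RT, polarization reported peptide displacement across a qHTS concentration series.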
TSHR antagonist = blocks TSH signaling through the human TSH receptor | AID 504810 | 0.2% of 330,000 active | activity change, negative = inhibition, % at 11.5 µM | TSHR-expressing cells, TSH-stimulated cAMP HTRF, 2 h; active compounds read low;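 active = activity change below a set negative limit, meaning inhibition stronger than a set level, cut at about -70% in these data; inconclusive = activity change between two set negative limits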; note: % is set by controls: 0 for no effect and ±100 for the full control effect
Target sequence (P16473 whole entry, looked up): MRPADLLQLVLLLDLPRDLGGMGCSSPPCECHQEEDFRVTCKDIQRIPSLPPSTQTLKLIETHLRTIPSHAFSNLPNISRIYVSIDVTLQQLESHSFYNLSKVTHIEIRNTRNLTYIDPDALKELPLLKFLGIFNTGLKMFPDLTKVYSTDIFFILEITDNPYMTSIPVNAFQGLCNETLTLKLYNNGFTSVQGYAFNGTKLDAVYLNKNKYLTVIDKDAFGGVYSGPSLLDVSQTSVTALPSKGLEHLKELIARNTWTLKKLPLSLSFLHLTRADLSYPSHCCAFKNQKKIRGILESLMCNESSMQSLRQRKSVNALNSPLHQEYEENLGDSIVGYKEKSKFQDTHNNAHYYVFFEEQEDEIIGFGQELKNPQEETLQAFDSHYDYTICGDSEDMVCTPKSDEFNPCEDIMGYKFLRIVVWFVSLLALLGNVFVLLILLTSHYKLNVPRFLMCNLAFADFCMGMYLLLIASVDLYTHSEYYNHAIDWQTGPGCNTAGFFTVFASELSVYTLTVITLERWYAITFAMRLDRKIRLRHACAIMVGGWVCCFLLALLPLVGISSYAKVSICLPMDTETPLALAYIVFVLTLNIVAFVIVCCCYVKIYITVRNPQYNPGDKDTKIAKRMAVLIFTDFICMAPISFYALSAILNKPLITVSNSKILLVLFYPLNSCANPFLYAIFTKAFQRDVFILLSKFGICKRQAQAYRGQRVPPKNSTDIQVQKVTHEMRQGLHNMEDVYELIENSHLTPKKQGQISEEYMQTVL
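TSHR-expressing cells, 200/well, pre-treated with compound, then stimulated with EC80 TSH (4nM final) for 2 hours at 37 deg C. cAMP measured by competitive HTRF: anti-cAMP cryptate antibody in lysis buffer plus cAMP-d2, read after 30 minutes at room temperature.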
BRCA1 expr act = activators of BRCA1 expression; MCF7-BRCA1-FFLuc reporter, luminescence, 48 h; response scale: scaled: vehicle 0%, 10 µM genistein 100%; Potency, µM (highest dose often 46.1 µM), for inactives: at the top dose activation, most hits filed as activators; 1.1% of 380,000 active; note: potency is the fitted concentration of half-maximal effect; nearly all actives have a fitted effect of over 80% in size
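Activators of BRCA1 expression were detected as increased firefly luciferase luminescence in engineered MCF7 cells after 48 h compound incubation. Signals were scaled to genistein 10 microM as full activation.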
Apoferritin bind = candidate novel general anesthetic via apoferritin binding; Potency, µM (highest dose often 77.5 µM), without a hit: at the highest dose activity change, negative = displacement, hits mostly inhibitors; AID 485281; P02791; apoferritin/1-aminoanthracene competitive binding, fluorescence; 0.074% of 350,000 active; note: potency is the fitted concentration of half-maximal effect; % is set by controls: 0 for no effect and ±100 for the full control effect; nearly all actives have a fitted effect of over 20% in size
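Steps: apoferritin (10 uM) was premixed with half-saturated 1-AMA in PBS, compounds were pin-transferred, plates stood 10 min at room temperature, fluorescence was read at 380/535 nm, and curves were fitted with a Hill equation.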
Starred values were filed as active, the others as inactive; [ ] = another dose, or the depositor's remark. A selection: hits, their analogues and other compounds. The true share with any hit is near 1.2%. Unless noted, calls come from the whole dose curve; as a rule, active = well fitted curve in the direction sought with a large enough effect; inconclusive = small, poorly fitted or top-dose-only effect, or another doubt; inactive = no such curve, though single readings can be large; an effect the other way counts as inactive or inconclusive.

How did COc1ccccc1C(=O)NC(=S)Nc1cccnc1Cl do in these assays?
S-ASM inh: -1%; PTAP TSG101 blk: 0%; TSHR antagonist: -19; BRCA1 expr act: -55%; Apoferritin bind: 2%

Results for CCOc1ccc(C(=S)NC2CCCCC2)cc1 ?
S-ASM inh: -3%; PTAP TSG101 blk: -2%; TSHR antagonist: -39; BRCA1 expr act: 10µM*; Apoferritin bind: -22%

How did CSCC[C@H](NC(=O)[C@H](CC(C)C)NC(=O)CCNC(=O)[C@@H](NC(=O)[C@H](Cc1ccccc1)NC(=O)[C@H](CO)NC(=O)[C@@H](N)CC(=O)O)C(C)C)C(N)=O do in these assays?
Apoferritin bind: -6%

Results for O=C(CN1CCCC1)Nc1ccc(NC(=O)Nc2ccccc2Cl)cc1 ?
S-ASM inh: -9%; PTAP TSG101 blk: 0%; TSHR antagonist: -2; BRCA1 expr act: 11µM*; Apoferritin bind: -14%

What do the screens show for `Cc1ccc(NC(=S)NC(=O)C2CC2)c(C)c1`?
S-ASM inh: 1%; PTAP TSG101 blk: 0%; TSHR antagonist: -8; BRCA1 expr act: 11µM*; Apoferritin bind: -20%

How did Clc1ccc(-c2cc(COc3ccccc3)on2)cc1 do in these assays?
S-ASM inh: 2%; PTAP TSG101 blk: -5%; TSHR antagonist: -22; BRCA1 expr act: 10µM*; Apoferritin bind: -7%

Results for Cc1ccc(-n2nnc3ccccc3c2=O)cc1C ?
S-ASM inh: 1%; PTAP TSG101 blk: -5%; TSHR antagonist: 10; BRCA1 expr act: 4.5µM*; Apoferritin bind: -1%

Results for Cc1c(C=O)ccc(N(C)C)c1C ?
BRCA1 expr act: 10%

How did O=C(CN1C(=O)c2ccccc2S1(=O)=O)NCCSCc1cccc(Cl)c1 do in these assays?
S-ASM inh: 0%; PTAP TSG101 blk: -2%; TSHR antagonist: -96*; BRCA1 expr act: 0%; Apoferritin bind: -3%

Results for O=C1NC(=O)C(=CC=Cc2ccccc2)S1 ?
BRCA1 expr act: 10µM*

How did CC1CC1C(=O)Nc1ccc(-c2ccccc2)cc1 (stereo not given) do in these assays?
S-ASM inh: 1%; PTAP TSG101 blk: -1%; TSHR antagonist: 13; BRCA1 expr act: 2.5µM*; Apoferritin bind: -8%

What do the screens show for `CCOC(=O)c1sc(-c2ccccc2)cc1N`?
S-ASM inh: 16%; PTAP TSG101 blk: -4%; TSHR antagonist: 5; BRCA1 expr act: 13µM*; Apoferritin bind: 0%

What do the screens show for `O=C(O)c1ccc(Cn2nnc3sc4c(c3c2=O)CCCC4)cc1`?
S-ASM inh: -1%; PTAP TSG101 blk: -2%; TSHR antagonist: -12; BRCA1 expr act: 7.9µM*; Apoferritin bind: -12%

Results for CCc1ccc(-c2ccc(SCC(=O)NCC3CCCO3)nn2)cc1 (stereo not given) ?
S-ASM inh: -2%; PTAP TSG101 blk: 2%; TSHR antagonist: 3; BRCA1 expr act: 2.5µM*; Apoferritin bind: -8%

How did Cc1ccccc1Cn1nnc(C(=O)Nc2ccc3c(c2)OCCO3)c1N do in these assays?
PTAP TSG101 blk: -5%; TSHR antagonist: -6; BRCA1 expr act: 3.5µM*

How did O=C(Nc1ccc2c(c1)CCC2)c1cc(S(=O)(=O)Nc2ccc(F)cc2)c(Cl)cc1Cl do in these assays?
S-ASM inh: -17%; PTAP TSG101 blk: -2%; TSHR antagonist: -76*; BRCA1 expr act: -59%; Apoferritin bind: -3%

Results for N[C@@H](Cn1ccc(=O)c(O)c1)C(=O)O ?
TSHR antagonist: -14

What do the screens show for `COc1ccc(-c2csc(N(CCCN(C)C)C(=O)c3cccs3)n2)cc1`?
S-ASM inh: -2%; PTAP TSG101 blk: -4%; TSHR antagonist: -7; BRCA1 expr act: -5%; Apoferritin bind: -20%

What do the screens show for `CCC1CCCCC1`?
Apoferritin bind: -2%

What do the screens show for `O=C(CCc1ccccc1)N1CCN(C(=O)CCc2ccccc2)CC1`?
S-ASM inh: -1%; PTAP TSG101 blk: -11%; BRCA1 expr act: -6%

What do the screens show for `O=C(Nc1nnc(-c2ccccc2)o1)C1CCCCC1`?
S-ASM inh: 1%; PTAP TSG101 blk: -1%; TSHR antagonist: -3; BRCA1 expr act: 0%; Apoferritin bind: -1%

What do the screens show for `C/C(N)=C(/C#N)C(=O)CSc1nnc(Nc2c(C)cccc2C)s1`?
S-ASM inh: -3%; PTAP TSG101 blk: -4%; TSHR antagonist: -5; BRCA1 expr act: -3%; Apoferritin bind: inconclusive

What do the screens show for `COc1ccc(S(=O)(=O)N2CCOC23CCN(C(=O)c2c(F)cccc2Cl)CC3)cc1`?
S-ASM inh: 2%; PTAP TSG101 blk: -11%; TSHR antagonist: 2; BRCA1 expr act: 0%; Apoferritin bind: 1%

Results for COc1ccc(C(=S)NC2CCCCC2)cc1 ?
S-ASM inh: 0%; PTAP TSG101 blk: 6%; TSHR antagonist: -2; BRCA1 expr act: inconclusive; Apoferritin bind: -13%

What do the screens show for `CN(C)c1ccc(/C=C2\CCc3cc(N)ccc32)cc1`?
BRCA1 expr act: -8%

What do the screens show for `Nc1c(C(=O)N2CCCC2)sc2nc3c(cc12)CCCCCC3`?
S-ASM inh: 274%; PTAP TSG101 blk: -5%; TSHR antagonist: 0; BRCA1 expr act: 4.5µM*; Apoferritin bind: -11%

How did CCOP(=O)(CC(C(C)=O)C(O)c1ccccc1)OCC (stereo not given) do in these assays?
S-ASM inh: 6%; PTAP TSG101 blk: -3%; TSHR antagonist: 3; BRCA1 expr act: 5%; Apoferritin bind: 0%[15.3 µM]

What do the screens show for `N#CC(C#N)=C1C=CC=CN1/C(=C\c1ccco1)C(=O)c1ccc(-c2ccccc2)cc1`?
S-ASM inh: -22%; PTAP TSG101 blk: -1%; TSHR antagonist: -44; BRCA1 expr act: -96%; Apoferritin bind: -13%

How did O=C(CCS(=O)(=O)c1ccccc1)N1CCN(c2ccccc2)CC1 do in these assays?
S-ASM inh: 5%; PTAP TSG101 blk: -2%; TSHR antagonist: 6; BRCA1 expr act: 3.2µM*; Apoferritin bind: -5%

What do the screens show for `CC[C@H](C)[C@H](NC(=O)[C@H](CCC(=O)O)NC(=O)CNC(=O)[C@@H](NC(=O)[C@@H]1CCCN1C(=O)[C@@H](NC(=O)[C@@H]1CCCN1C(=O)[C@@H]1CCCN1C(=O)[C@H](CC(N)=O)NC(=O)[C@H](CC(N)=O)NC(=O)[C@@H](NC(=O)[C@H](CCSC)NC(=O)[C@H](Cc1c[nH]c2ccccc12)NC(=O)CNC(=O)[C@@H](NC(=O)[C@H](CCC(N)=O)NC(=O)[C@@H](N)CCC(=O)O)[C@@H](C)CC)[C@@H](C)O)[C@@H](C)CC)C(C)C)C(=O)O`?
Apoferritin bind: -6%

What do the screens show for `O=C(Nc1ccc(-n2ccc(C(F)(F)F)n2)cc1)c1cccs1`?
S-ASM inh: -2%; PTAP TSG101 blk: -5%; TSHR antagonist: -6; BRCA1 expr act: 6.3µM*; Apoferritin bind: inconclusive

Results for CN(C(=O)c1cc(COc2c(F)cccc2F)on1)C1CCOC1 (stereo not given) ?
PTAP TSG101 blk: -4%; TSHR antagonist: 1; BRCA1 expr act: 74%; Apoferritin bind: -9%

How did COc1cc(Cl)c(CC(=O)NO)cc1OC do in these assays?
BRCA1 expr act: 0%
